Calls of active or inactive are those of the source.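 The calls were made as follows: active = z-score of at least 1.8 in each of two replicates, scored against plate mean and spread of sample wells; inactive = the rest.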

This experiment can be described thus: viability rescue of complex I mutant cybrids, primary screen, cell-based, galactose medium, ATP luminescence (AID 1645843).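 Also: positive z means more ATP and so rescue of galactose-driven cybrid death.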 The settings on record: complex I mutant cybrid cells, 72 h, stronger effect = higher value.
Regarding `COc1cccc2ccc(N3CCN(Cc4ccccn4)CC3)nc12`, the z-score was -0.51 (inactive).
For `Cc1ccccc1-c1cccc(C(=O)c2nccn2C)c1` the value was -0.54 (inactive); for `Cc1nsc(NC(=O)NC(C)c2ccc(Cl)cc2)n1` (centres undefined), -0.26 (inactive).
For `CC(C)n1cc(C(=O)N2CCCC(c3ccccc3)C2)cn1` (centres undefined) the value was -0.54 (inactive).
For `Cc1csc2c(=O)n(Cc3ccc(Cl)s3)cnc12` the value was -0.505 (inactive).
In the case of `CCN(C(=O)c1cc(-c2cnc(C(C)C)nc2)nc2cc(F)ccc12)C(C)C`, the z-score was -0.47 (inactive).
In the case of `CCC(=O)N(CC)c1cc(C)ccc1OC1(C(=O)O)CCSCC1` it was -0.47 (inactive); in that of `Cc1nn(C)c(C)c1-c1ccnc(NCc2ccc3nsnc3c2)n1`, -0.665 (inactive).
In the case of `O=C1CC(C(=O)N2CCc3sccc3C2)c2cc(F)ccc2N1` (centres undefined) it was 4.16 (active).
Consider `CC(C)Cc1noc(C2C3CCC4C(CCC32)C4(Cl)Cl)n1` (centres undefined), for which the z-score was -0.52 (inactive).
With `O=C(Nc1cccnc1)c1csc(Cc2ccccc2)n1`, the z-score is -0.815 (inactive).
As for `CC(=O)N1CCCN(c2nccc(-c3cnn(-c4ccccc4F)c3)n2)CC1`, the z-score is -0.71 (inactive).
In the case of `OCCCCCNc1nccc(-c2cnn(-c3ccc(F)cc3)c2)n1`, the z-score is -0.895 (inactive).
In the case of `COc1cc(C)ccc1C(=O)N1CCC(Cn2cc(C3CC3)nn2)CC1` it was -0.52 (inactive).
For `COc1cccc(CN2CCN(c3ccc4cccc(OC)c4n3)CC2)c1` the value was -0.86 (inactive).
With `CC[C@H](C)[C@H](N)C(=O)N1CCC(Cn2cc(C3CCCCC3)nn2)CC1`, the z-score was -0.81 (inactive).
For `CCn1cc(-c2cc(C(=O)N3CCN(C)C(=O)C3C)c3ccc(C)cc3n2)cn1` (centres undefined) the value was -0.19 (inactive); for `C=C1C(C)(C)[C@H]2CC[C@]1(C(=O)N1CCC(n3cc(CCCC)nn3)CC1)C2`, 2.16 (inactive).
For `CC(C)c1nc(Cn2cnc3sc4c(c3c2=O)CCCC4)cs1` the value was 1.35 (inactive); for `Cc1cc(N2CCCC(Cn3cc(CN)nn3)C2)nc(-c2ccccc2O)n1` (centres undefined), -0.9 (inactive); for `COc1ccc(C(C)=O)c(OC2(C(=O)O)CCSCC2)c1`, -0.58 (inactive).
In the case of `CCCCc1cn(C2CCN(C(=O)C3CCCO3)CC2)nn1` (centres undefined) it was -0.535 (inactive); in that of `Cc1nnc(NC(=O)N(C)CC2COc3ccccc3O2)s1` (centres undefined), 0.025 (inactive).
In the case of `Cc1cc(NC(=O)CCC2CC2)n(C(C)C)n1`, the z-score was -0.44 (inactive).

The record behind these values is PubChem BioAssay.
